This is an account of results in PubChem BioAssay (NCATS).

Records with an inconclusive call do not appear. The source made the active and inactive calls. Unless noted, calls come from the whole dose curve; as a rule, active = well fitted curve in either direction with a large enough effect (not every such curve was filed as active); inconclusive = small, poorly fitted or top-dose-only effect, or another doubt; inactive = flat fitted curve, though single readings scatter.

Experiment [1] can be described thus: AP1 Signaling Pathway (AID 357).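 Note: ME-180 reporter cells stimulated with EGF at its EC50 level; % is set by controls: 0 for no effect and ±100 for the full control effect.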 The procedure, abridged: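 Read-out was the 460nm/530nm emission ratio (excitation 405nm) after CCF4 loading for 2.5 hours at room temperature. Cells carried an AP-1-driven beta-lactamase reporter, were stimulated with EC50 EGF plus compound for 5 hours, and AC50 values came from titrations.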
For experiment [2], the target named is Cytochrome P450 1A2 (Homo sapiens) (UniProt P05177). Put plainly: p450-cyp1a2 (AID 410; calls by dose curve; note: potency is the fitted concentration of half-maximal effect;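 for activity change, negative = inhibition: -100% = full effect of reference inhibitor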). The procedure, abridged: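 O-Demethylation of luciferin 6' methyl ether by human CYP1A2 is monitored as luciferase luminescence. Substrate sits at Km (100uM); enzyme is 20nM. Values are scaled to 57 uM furafylline as maximal inhibition.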
Chain of Cytochrome P450 1A2 (Homo sapiens) (P05177 whole entry, looked up): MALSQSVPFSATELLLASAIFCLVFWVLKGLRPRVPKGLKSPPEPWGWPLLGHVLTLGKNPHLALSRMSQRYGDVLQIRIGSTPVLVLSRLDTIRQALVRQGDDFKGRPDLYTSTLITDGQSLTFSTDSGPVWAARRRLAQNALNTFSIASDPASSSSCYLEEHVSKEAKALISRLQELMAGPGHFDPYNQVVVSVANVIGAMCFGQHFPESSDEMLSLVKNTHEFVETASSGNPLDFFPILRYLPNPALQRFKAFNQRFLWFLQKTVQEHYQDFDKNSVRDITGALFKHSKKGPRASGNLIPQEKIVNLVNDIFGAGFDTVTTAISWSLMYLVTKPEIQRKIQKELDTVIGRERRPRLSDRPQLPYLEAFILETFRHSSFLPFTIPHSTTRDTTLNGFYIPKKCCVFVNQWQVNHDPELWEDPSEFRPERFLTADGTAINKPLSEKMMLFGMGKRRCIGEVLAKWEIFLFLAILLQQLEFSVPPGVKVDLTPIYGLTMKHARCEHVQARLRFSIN
The nature of experiment [3]: NFAT Signaling Pathway (AID 444).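 Note: carbachol stimulus at about its EC50 of 1 µM final; % is set by controls: 0 for no effect and ±100 for the full control effect.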 The conditions noted are these: Jurkat NFAT-bla M1, carbachol, beta-lactamase ratio, 5 h; at 7.69 µM (top of the series). In outline: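 Jurkat cells carrying an NFAT-driven β-lactamase reporter and co-transfected muscarinic M1 receptor were treated with compound plus carbachol (1 uM final, an EC50 level) for 5 h at 37 °C. CCF4 loading followed for 1 h at RT; 460/530 nm ratio gave %activity.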

Experiment [4] in a line: Stat Signaling Pathway (AID 446).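 Note: ME-180 cervical cancer cells given 40 pM IL-6 alongside compound; SIE-controlled beta-lactamase reporter measured as 460/530 nm FRET emission ratio; % is set by controls: 0 for no effect and ±100 for the full control effect.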 The procedure, abridged: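 Overnight-plated ME-180 cells bearing a STAT Inducible Element beta-lactamase reporter; 5 h co-exposure to compound and 40 pM IL-6; values normalized to 300 pM IL-6 and 125 nM JAK inhibitor controls.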
The target of experiment [5] is Glucocorticoid receptor (Homo sapiens) (UniProt P04150). Put plainly: GR-EFC Redistribution (AID 451; calls by dose curve; note: potency is the fitted concentration of half-maximal effect). To be noted: CHO-K1 GR-EFC translocation, beta-gal luminescence, 2 h. In outline: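 CHO-K1 cells stably expressing nuclear-localized β-gal enzyme acceptor and GR fused C-terminally to the enzyme donor fragment; ligand-driven nuclear translocation restores β-gal by complementation. Compounds titrated up to 46 uM final, 2 h at 37 °C; luminescence read.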
Chain of Glucocorticoid receptor (Homo sapiens) (P04150 whole entry, looked up, the tested form may be a part): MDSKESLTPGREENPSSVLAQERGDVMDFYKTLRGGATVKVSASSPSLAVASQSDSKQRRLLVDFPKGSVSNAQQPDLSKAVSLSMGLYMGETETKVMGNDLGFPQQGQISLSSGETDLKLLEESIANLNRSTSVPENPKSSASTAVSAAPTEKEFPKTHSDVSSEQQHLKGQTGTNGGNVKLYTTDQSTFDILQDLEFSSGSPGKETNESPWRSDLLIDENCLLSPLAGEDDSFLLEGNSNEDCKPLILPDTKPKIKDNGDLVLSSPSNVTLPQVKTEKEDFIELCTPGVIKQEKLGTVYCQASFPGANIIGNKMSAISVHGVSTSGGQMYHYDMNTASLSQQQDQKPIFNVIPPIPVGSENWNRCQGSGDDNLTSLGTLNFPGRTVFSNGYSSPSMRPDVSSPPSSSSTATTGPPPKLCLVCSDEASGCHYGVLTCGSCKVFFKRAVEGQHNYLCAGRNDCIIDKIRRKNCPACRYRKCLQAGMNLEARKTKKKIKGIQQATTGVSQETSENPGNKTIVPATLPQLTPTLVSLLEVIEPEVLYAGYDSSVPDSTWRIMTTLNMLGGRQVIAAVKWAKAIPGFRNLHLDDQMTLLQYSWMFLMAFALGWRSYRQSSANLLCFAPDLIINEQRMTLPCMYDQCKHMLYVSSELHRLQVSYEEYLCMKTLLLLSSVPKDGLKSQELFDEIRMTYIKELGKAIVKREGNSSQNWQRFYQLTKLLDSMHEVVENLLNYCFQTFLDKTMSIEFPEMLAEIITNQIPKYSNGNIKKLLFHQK

Experiment [6] deals with Mitogen-activated protein kinase 10 (Mus musculus) (UniProt Q61831). Put plainly: JNK3 AlphaScreen Assay (AID 530).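 Note: kinase came from lysate of stimulated human HepG2 cells; signal reports phosphorylation of biotinylated GST-cJun 1-79 at Ser73 with 10 µM ATP; % is set by controls: 0 for no effect and ±100 for the full control effect.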 The procedure, abridged: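 Phosphorylation of biotinylated GST-cJun(1-79) at Ser73 is measured by AlphaScreen proximity luminescence. Enzyme is JNK3 in HepG2 lysates activated with interleukin-1beta and tumor necrosis factor alpha; ATP is 10 uM final.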
The target of experiment [7] is 3',5'-cyclic-AMP phosphodiesterase 4B (Homo sapiens) (UniProt Q07343). Put plainly: qHTS Assay for Inhibitors of PDE-IV (AID 607; active = well fitted activation curve with a large enough effect in the main read-out, with a control signal flat, not every such curve was filed as active; note: % of control where 0% means no effect). In outline:
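Live HEK293 cells with a modified cyclic nucleotide-gated (CNG) channel report intracellular cAMP via membrane-potential dye fluorescence (ex 535/em 590 nm). Endogenous PDE-IV was targeted. Compounds were tested at up to 22.9 uM final; RO 20-1724 100 uM served as control.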
(In general: qHTS replaces the single test concentration by a dilution series.)

Experiment [8] has as its target Cytochrome P450 3A4 (Homo sapiens) (UniProt P08684). Put plainly: qHTS Assay for Activators of Cytochrome P450 3A4 (AID 885; active = well fitted curve in the direction sought with a large enough effect; an effect the other way counts as inactive or inconclusive; note: nearly all actives have a fitted effect of over 65% in size; note: potency is the fitted concentration of half-maximal effect). The procedure, abridged:
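Using 20nM recombinant human CYP3A4 in potassium phosphate (200mM), substrate Luciferin-PPXE at 25uM, luminescent luciferin detection followed a 60-min RT NADPH reaction; data scaled to 57 uM ketoconazole.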

For experiment [9], the target named is Cytochrome P450 2D6 (Homo sapiens) (UniProt P10635). Description: qHTS Assay for Inhibitors and Substrates of Cytochrome P450 2D6 (AID 891; active = well fitted curve in the direction sought with a large enough effect; an effect the other way counts as inactive or inconclusive; note: potency is the fitted concentration of half-maximal effect; nearly all actives have a fitted effect of over 60% in size). The procedure, abridged:
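Luminescent read-out of luciferin formed by 5 nM human CYP2D6 demethylating 30 uM Luciferin-ME EGE (Km level) over 60 min at room temperature after NADPH regeneration addition. Data normalized to full inhibition by 1.43 uM quinidine.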

A short description of experiment [10]: qHTS Assay for Lipid Storage Modulators (AID 1519; calls by dose curve). To be noted: Drosophila S3 cells, BODIPY lipid droplet/cell ratio, laser cytometry, cells loaded with oleic acid; for activity change, negative = inhibition: at 57.5 µM (top of the series). In outline: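 Cells seeded at 5,000 per well were treated with compounds over a concentration series and loaded with oleic acid (400 uM, as added). Lipid droplet fluorescence (488 nm excitation, 500-530 nm channel) was read by laser-scanning cytometry and normalized to 20 uM Triacsin C.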

Experiment [11] can be described thus: Primary qHTS for small molecule stabilizers of the endoplasmic reticulum resident proteome: Secreted ER Calcium Modulated Protein (SERCaMP) assay (AID 1508630; active = well fitted curve in the direction sought with a large enough effect; an effect the other way counts as inactive or inconclusive; note: % is set by controls: 0 for no effect and ±100 for the full control effect). The procedure, abridged: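 The SH-SY5Y reporter protocol was run at 3 concentrations up to 38.3 uM (primary) or 11 concentrations (follow-up): 16 h compound, 100 nM thapsigargin for 4 h, then extracellular luciferase luminescence.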

Experiment [12] concerns HIV-1 nucleocapsid protein NCp7 (binding to TG oligonucleotide). Put plainly: HIV Nucleocapsid (AID 346; call rule not given here;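 note: potency is the fitted concentration of half-maximal effect; potency is for inhibitors that block NC binding and lower polarization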). The conditions noted are these: HIV-1 NC / fluorescein-TGTGTGTG probe, fluorescence polarization. The procedure, abridged: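 NCp7 100 nM + fluorescein TG4xF 10 nM; Hepes pH 7.5/250mM NaCl/1uM ZnCl2/0.004% PEG 20000; 1 hr RT; FP, 45 s exposure; oligo-only wells as negative control.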
In general terms: In fluorescence polarisation assays a small probe gives low polarisation when free and higher when bound to something large.

Experiment [13] concerns the target Lysosomal acid glucosylceramidase (Homo sapiens) (UniProt P04062). Description: Glucocerebrosidase-p2 (AID 348; in the data active = potency below about 10 µM; note: potency is the fitted concentration of half-maximal effect). To be noted: purified GBA, blue fluorogenic substrate, 40 min. In outline: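 Normal human glucocerebrosidase (0.2 nM) with blue fluorogenic substrate (80 uM final) in citrate/phosphate pH 5.9 with 10mM sodium taurocholate, 0.01% tween-20; 40 min RT, NaOH/glycine stop; fluorescence Ex 365/Em 440; AC50 from a titration from 0.6 nM upwards.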

Experiment [14] concerns the target Cytochrome P450 2C9 (Homo sapiens) (UniProt P11712). Put plainly: qHTS Assay for Inhibitors and Substrates of Cytochrome P450 2C9 (AID 883; active = well fitted curve in the direction sought with a large enough effect; an effect the other way counts as inactive or inconclusive; note: potency is the fitted concentration of half-maximal effect; nearly all actives have a fitted effect of over 60% in size). In outline:
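CYP2C9 deoxyluciferin hydroxylation, 37C, 60 min with NADPH regeneration; 10nM enzyme, 100uM Luciferin-H (KM). Glo detection reagent stopped reaction; luminescence normalized to sulphaphenazole (57uM) full inhibition.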

Experiment [15] has as its target Cytochrome P450 3A4 (Homo sapiens) (UniProt P08684). Description: qHTS Assay for Inhibitors and Substrates of Cytochrome P450 3A4 (AID 884; active = well fitted curve in the direction sought with a large enough effect; an effect the other way counts as inactive or inconclusive; note: % is set by controls: 0 for no effect and ±100 for the full control effect; nearly all actives have a fitted effect of over 50% in size). In outline:
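Luminescent readout of luciferin produced by CYP3A4 (20 nM) dealkylation of Luciferin-PPXE, 25 uM (its KM). NADPH-driven reaction ran 60 min at RT after 10 min compound preincubation; data scaled to 57 uM ketoconazole as 100% inhibition.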

[16] abbreviates: measured here: cell count channel max response.
[17] abbreviates: measured here: lipid channel max response.

Chain of 3',5'-cyclic-AMP phosphodiesterase 4B (Homo sapiens) (Q07343 whole entry, looked up): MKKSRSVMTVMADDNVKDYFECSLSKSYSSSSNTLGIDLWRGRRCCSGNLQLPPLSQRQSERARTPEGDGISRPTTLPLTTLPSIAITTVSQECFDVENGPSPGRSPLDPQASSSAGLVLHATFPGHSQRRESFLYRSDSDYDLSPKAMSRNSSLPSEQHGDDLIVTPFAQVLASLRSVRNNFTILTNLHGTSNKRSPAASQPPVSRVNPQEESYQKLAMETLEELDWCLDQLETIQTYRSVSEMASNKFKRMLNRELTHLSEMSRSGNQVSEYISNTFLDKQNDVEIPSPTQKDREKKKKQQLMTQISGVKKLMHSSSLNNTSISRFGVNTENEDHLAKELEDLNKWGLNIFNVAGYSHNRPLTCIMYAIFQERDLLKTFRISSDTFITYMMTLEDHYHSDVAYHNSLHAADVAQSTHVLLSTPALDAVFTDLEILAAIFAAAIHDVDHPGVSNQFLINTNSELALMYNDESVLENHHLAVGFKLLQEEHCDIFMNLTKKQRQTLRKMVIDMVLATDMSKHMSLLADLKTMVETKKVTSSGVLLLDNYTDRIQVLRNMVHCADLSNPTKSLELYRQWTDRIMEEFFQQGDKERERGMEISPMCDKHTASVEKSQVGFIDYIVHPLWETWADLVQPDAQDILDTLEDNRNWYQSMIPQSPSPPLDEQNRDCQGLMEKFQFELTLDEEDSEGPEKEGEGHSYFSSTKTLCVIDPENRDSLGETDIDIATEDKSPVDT
Chain of Cytochrome P450 3A4 (Homo sapiens) (P08684 whole entry, looked up): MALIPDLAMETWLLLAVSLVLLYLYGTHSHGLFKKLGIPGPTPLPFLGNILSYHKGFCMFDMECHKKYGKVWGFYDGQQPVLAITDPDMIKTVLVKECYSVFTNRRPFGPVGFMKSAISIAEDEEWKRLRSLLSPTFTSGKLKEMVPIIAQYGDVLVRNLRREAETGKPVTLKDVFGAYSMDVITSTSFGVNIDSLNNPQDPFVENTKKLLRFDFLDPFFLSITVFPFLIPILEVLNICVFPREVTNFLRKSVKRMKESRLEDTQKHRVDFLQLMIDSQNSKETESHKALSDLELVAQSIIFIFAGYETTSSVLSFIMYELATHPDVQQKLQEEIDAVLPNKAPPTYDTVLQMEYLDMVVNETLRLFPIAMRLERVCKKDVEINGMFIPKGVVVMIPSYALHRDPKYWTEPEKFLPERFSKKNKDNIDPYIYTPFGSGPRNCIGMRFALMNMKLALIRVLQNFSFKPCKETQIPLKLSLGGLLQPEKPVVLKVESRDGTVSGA
Chain of Cytochrome P450 2D6 (Homo sapiens) (P10635 whole entry, looked up): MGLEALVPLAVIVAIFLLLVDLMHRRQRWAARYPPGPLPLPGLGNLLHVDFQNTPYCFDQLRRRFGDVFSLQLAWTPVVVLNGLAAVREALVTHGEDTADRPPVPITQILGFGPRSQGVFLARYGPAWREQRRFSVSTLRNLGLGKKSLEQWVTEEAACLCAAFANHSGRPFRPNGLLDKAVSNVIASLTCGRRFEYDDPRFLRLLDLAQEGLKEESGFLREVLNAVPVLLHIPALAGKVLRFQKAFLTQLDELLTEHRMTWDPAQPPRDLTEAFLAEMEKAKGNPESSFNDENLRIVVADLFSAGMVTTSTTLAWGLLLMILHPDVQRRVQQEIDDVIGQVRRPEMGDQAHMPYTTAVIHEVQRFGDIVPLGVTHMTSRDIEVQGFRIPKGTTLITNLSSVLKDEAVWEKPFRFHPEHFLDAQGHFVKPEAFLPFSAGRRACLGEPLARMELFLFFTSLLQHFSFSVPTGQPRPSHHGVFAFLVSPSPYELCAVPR
Chain of Lysosomal acid glucosylceramidase (Homo sapiens) (P04062 whole entry, looked up): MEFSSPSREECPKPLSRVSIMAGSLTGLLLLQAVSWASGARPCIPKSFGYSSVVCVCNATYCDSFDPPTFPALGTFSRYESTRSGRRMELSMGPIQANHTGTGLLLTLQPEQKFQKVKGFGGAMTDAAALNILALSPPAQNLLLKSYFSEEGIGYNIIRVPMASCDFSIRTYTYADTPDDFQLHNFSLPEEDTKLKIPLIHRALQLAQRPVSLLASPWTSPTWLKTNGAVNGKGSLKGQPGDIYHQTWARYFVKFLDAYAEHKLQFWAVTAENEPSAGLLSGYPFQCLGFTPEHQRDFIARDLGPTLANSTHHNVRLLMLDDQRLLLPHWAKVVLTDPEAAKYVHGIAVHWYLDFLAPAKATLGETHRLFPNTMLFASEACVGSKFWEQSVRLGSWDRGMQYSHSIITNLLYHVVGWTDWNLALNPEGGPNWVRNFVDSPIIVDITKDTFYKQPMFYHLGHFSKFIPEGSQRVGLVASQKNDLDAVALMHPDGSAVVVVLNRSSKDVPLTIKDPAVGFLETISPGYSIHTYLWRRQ
Chain of Cytochrome P450 2C9 (Homo sapiens) (P11712 whole entry, looked up): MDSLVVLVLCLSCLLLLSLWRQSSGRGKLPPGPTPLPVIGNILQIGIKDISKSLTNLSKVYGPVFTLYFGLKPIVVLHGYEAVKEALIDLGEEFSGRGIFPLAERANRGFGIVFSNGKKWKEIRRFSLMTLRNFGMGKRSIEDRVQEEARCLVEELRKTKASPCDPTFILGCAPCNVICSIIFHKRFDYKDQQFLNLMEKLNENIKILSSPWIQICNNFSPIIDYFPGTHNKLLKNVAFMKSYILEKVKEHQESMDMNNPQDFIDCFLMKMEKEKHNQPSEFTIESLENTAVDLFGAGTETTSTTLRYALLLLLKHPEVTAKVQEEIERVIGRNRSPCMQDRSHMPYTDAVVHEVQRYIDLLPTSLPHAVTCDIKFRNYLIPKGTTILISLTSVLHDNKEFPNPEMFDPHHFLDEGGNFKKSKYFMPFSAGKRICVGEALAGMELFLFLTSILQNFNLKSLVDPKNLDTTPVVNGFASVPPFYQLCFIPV

Take `c1cnc(N2CC[C@@]3(CCCNC3)C2)nc1`: the result in [1], in [4], in experiment [6] and in experiment [11] was inactive. In addition, the Potency was 25.1 µM (active) in experiment [2], > 46 µM (inactive) in experiment [5] and 7.94 µM (active) in experiment [9]. For the same compound, the figures for the activity change, negative = inhibition in experiment [3] and in [10] were -23.9% (inactive) and 6.19% (inactive), respectively. The Potency result in experiment [7] and in experiment [8] was “inactive” throughout. Moreover, the max response in experiment [10] (setting [16]) is 20.5%; in [10] (setting [17]) it was 29%.
For `CCCN1CCc2cc(O)cc3c2C1Cc1ccc(O)c(O)c1-3` (stereo unspecified), in experiment [11], the result was inactive.
For the compound `O=C(Oc1ccccc1)N1CCC2(CCN(Cc3ccncc3)CC2)CC1`, the Potency in experiment [12] was > 20 µM (inactive); in experiment [13], > 11.4 µM (inactive); in [5], > 46 µM (inactive); in experiment [14], 3.98 µM (active). For the same compound, the compound was called inactive in experiment [1], in experiment [4], in experiment [6] and in experiment [11]. The Potency entry in [7] and in [8] was “inactive” each time.
On to `c1csc(CN2CC3(CCNCC3)C2)n1`, for which the result in experiment [1], in [4], in experiment [6] and in experiment [11] was inactive. Also, the activity change, negative = inhibition in experiment [3] is 5.76% (inactive); in experiment [10], 9.28% (inactive). In addition, the Potency in [5] was > 46 µM (inactive). Further, in [7], the Potency result is “inactive”. Besides, the max response was determined as 10.7% in [10] (setting [16]) and 24.8% in [10] (setting [17]).
`CN1CCCC2(CCN(C(=O)c3csnn3)CC2)C1`: the compound was classed as inactive in experiment [1], in experiment [6] and in [11]. For the same compound, the Potency entry in experiment [2] is “inactive”. The activity change, negative = inhibition was -27.8% (inactive) in [3] and -1.92% (inactive) in experiment [10]. Besides, in experiment [5], the Potency was > 46 µM (inactive). The max response was -8.1% in experiment [10] (setting [16]) and -6.49% in experiment [10] (setting [17]).
For `O=C(Nc1ccccc1)N1CCC2(CC1)CCN(C(=O)Oc1ccccc1)CC2`, the Potency was > 11.4 µM (inactive) in experiment [13], > 46 µM (inactive) in experiment [5] and 10 µM (active) in experiment [8]. Besides, the compound was classed as inactive in [1], in experiment [6] and in [11]. For the same compound, the Potency result in experiment [2], in experiment [7] and in experiment [15] was “inactive” in each case. For the same compound, the activity change, negative = inhibition in experiment [3] was 5.23% (inactive).
Turning to `CS(=O)(=O)N1CCC2(CC1)CN(Cc1ccncc1)C2`, the compound was classed as inactive in [1], in [4], in experiment [6] and in [11]. In addition, the results for the activity change, negative = inhibition in experiment [3] and in [10] were 6.37% (inactive) and 4.09% (inactive), respectively. Besides, the Potency in experiment [5] is > 46 µM (inactive). Besides, the Potency entry in [7] and in [8] was “inactive” each time. Besides, the max response in experiment [10] (setting [16]) is 21.7%; in experiment [10] (setting [17]) it was 27.2%.
Consider `O=C(c1ccncc1)N1CCC2(CC1)CN(Cc1ccccc1)C2`, for which the call in experiment [1], in experiment [6] and in [11] was inactive. The Potency result in experiment [2], in experiment [7] and in experiment [8] was “inactive” in each case. For the same compound, the Potency in [5] was > 46 µM (inactive); in [9] it was 6.31 µM (active). The activity change, negative = inhibition in [10] is -1.45% (inactive). In addition, the max response in [10] (setting [16]) is -4.26%; in experiment [10] (setting [17]), -4.05%.
For `O=C(Oc1ccccc1)N1CCC[C@@]2(CCN(Cc3cc(C(F)(F)F)cc(C(F)(F)F)c3)C2)C1`, the Potency is > 20 µM (inactive) in [12] and > 46 µM (inactive) in experiment [5]. Also, the call in experiment [4], in [6] and in experiment [11] was inactive. Further, the Potency result in experiment [7] is “inactive”.
